Not all results are given here.
aSyn 5UTR act = Activators working through SNCA 5'UTR binding (MLPCN); alpha-synuclein 5'UTR reporter, activators screen; activity score, % (tested at 7.5 µM), hits read low; 7.1% of 300,000 active; AID 1814; in the data active means activity score below about -60%
Numbers without * were called inactive.

SMILES	aSyn 5UTR act
Cc1ccc(C(=O)/C=C/Nc2ccccn2)cc1	75
C/C(=N/NC(=O)c1ccco1)c1ccc(NC(=O)c2ccc(Br)o2)cc1	-82*
COC(=O)c1cccc(NC(=O)NC(=O)c2ccccc2Cl)c1	95
CCCNC(=O)Cn1cnc2sc(C(=O)Nc3ccc4c(c3)OCO4)c(C)c2c1=O	-63*
CC(C)(C)c1ccc(S(=O)(=O)NCC(=O)Nc2ccc(-c3nc4ccccc4s3)cc2)cc1	-101*
O=C(/C(N=Nc1cccc(C(F)(F)F)c1)=C(/O)c1cccs1)C(F)(F)F	-62*
N#C/C(=C\c1ccc([N+](=O)[O-])cc1)C(=O)Nc1ccccc1O	-112*
CCOC(=O)C(C)On1c(-c2ccccc2)nc2ccc([N+](=O)[O-])cc21 (stereo not drawn)	-192*
COc1c(C)cccc1C(=O)Nc1ccc(CN2CCCCC2)cc1	-101*
c1ccc(OCc2nc(-c3cccs3)no2)cc1	-173*
COc1ccc(/C=N/NC(=O)c2ccn[nH]2)cc1CSc1ccccn1	-67*
Cc1nc2c(ccc3nc(NC(=O)C4CC4)sc32)s1	-121*
Cc1cccc(-c2nc3cc(NC(=O)C4CCCO4)ccc3o2)c1 (stereo not drawn)	72
O=C(Nc1cccc(-c2cn3ccccc3n2)c1)c1cc2ccccc2oc1=O	-100*
CCOC(=O)c1ccc(CNCc2ccccc2)cc1	-66*
N#CC1=C(N)Oc2c(ccc3ccccc23)C1c1cccs1 (stereo not drawn)	110
CCOC(=O)c1c(C)[nH]c(C2=NNC(=Nc3ccccc3)SC2)c1C	-97*
COc1ccc(CC(=O)N(C)Cc2ccc(Cl)cc2)cc1S(=O)(=O)N1CCOCC1	-115*
Brc1ccccc1-n1nnc(-c2cccnc2)n1	-76*
CCNS(=O)(=O)c1ccc(NC(=O)Nc2ccccc2OC)cc1	-79*
Oc1c(CN2CCN(c3ccccn3)CC2)cc(Cl)c2cccnc12	92
O=C(NCc1ccco1)c1cc(-c2ccc(F)cc2)on1	-198*
CC(=O)Oc1ccc([C@@H]2COc3c(ccc4c3C=CC(C)(C)O4)C2)c(OC(C)=O)c1	-152*
CC(C)OC(=O)c1ccc(NC(=O)c2ccco2)cc1	-140*
Fc1ccc(Nc2ccc(-c3ccc(F)cc3)nn2)cc1	-161*
SMILES	aSyn 5UTR act
Cc1ccc(/C=C/C(=O)NCCc2ccccc2)o1	-99*
Cc1cc2c(ccc3c2no[n+]3[O-])nn1	-100*
CC1CC(C)CN(C(=O)c2cc3ccccc3o2)C1 (stereo not drawn)	-70*
CC(=O)c1cc2c(cc1NC(=O)c1ccc(C)cc1)OCO2	-101*
Cc1ccc(C(=O)Nc2nc3ccccc3c(=O)s2)cc1	-190*
Oc1ccc(-c2csc(Nc3ncccn3)n2)c(O)c1	-165*
COc1ccc(-c2csc(NC(=O)CC(C)C)n2)cc1	-128*
Cc1cc(C(=O)Nc2nnc(C3CCCCC3)s2)no1	-63*
CCOc1ccc(/C=N/Nc2nc(C)cs2)c(O)c1	-260*
Cc1c(OCC(F)(F)F)ccnc1CS(=O)c1nc2ccccc2[nH]1 (stereo not drawn)	-99*
CCN(CC)C(=O)CSc1ncnc2sc(-c3ccccc3)cc12	-168*
C=CCn1c2ccccc2c(=O)c2cc(C#CC3(O)CCCCC3)ccc21	-170*
Nc1nc2ccccc2n1/N=C/c1ccc(Br)cc1	-139*
CC(C)(C)SCCNC(=O)c1ccccc1	-117*
O=C(N/N=C/c1ccccc1)c1ccco1	-107*
CC(=O)c1cccc(NC(=O)c2ccc3ccccc3c2)c1	-145*
N=C1C(c2nc3ccccc3[nH]2)=C(O)CN1c1ccc(F)cc1	-65*
COc1cccc2sc(Nc3nnc(-c4ccccc4Cl)o3)nc12	66
Cc1cccc(NC(=S)NC(=O)c2cccs2)n1	-140*
O=C(Nc1ncc(Cc2ccccc2Cl)s1)C1CCCO1 (stereo not drawn)	-89*
CCc1ccc(-c2csc(NC(=O)Oc3ccccc3)n2)cc1	-161*
COc1cccc(-c2cc(C(=O)N3CCc4ccccc4C3)[nH]n2)c1	-68*
CCOC(=O)c1c(C)[nH]c(C(=O)CSc2nccc(C)n2)c1C	-129*
C=CCNc1sc(C(=O)c2ccccc2)c(N)c1C#N	58
O=C(CN1CCN(Cc2ccccc2)CC1)N/N=C/C=C/c1ccco1	-95*
SMILES	aSyn 5UTR act
COc1cc(OC)cc(C(=O)NCCOc2ccccc2)c1	-121*
O=C(CCNC(=O)c1ccc(Cl)cc1)NCCC1=CCCCC1	-124*
COc1ccc2nc(NC(=O)c3ccc(NS(=O)(=O)c4cccs4)cc3)sc2c1	-67*
Cc1ccc(N=C2C(=S)N(c3ccc(C)cc3)C(=N)N2/N=C/c2ccc(Cl)cc2)cc1	-156*
CC(=O)Nc1cccc(NC(=S)Nc2cccc3ccccc23)c1	-116*
CN(C)/C=C/c1oc2ccc(O)cc2c1[N+](=O)[O-]	-86*
